Source: PubChem
Rpn11 inh: inhibitors of human proteasome Rpn11; human 26S proteasome, Ub4-pepOG fluorescence polarization; 20S core pre-blocked with epoxomicin; hit rate 0.59% among 360,000; AID 588493; O00487; inhibition, % at 20 µM;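 active = inhibition at 20 µM, scaled to each plate's controls, above about 33%, limit read from the data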
GRIN3A LBD mod: modulates the human NR3A ligand-binding domain | NR3A LBD differential scanning fluorimetry, Tm shift; 0% = protein alone, 100% = glycine-bound protein | Tm shift relative to glycine control, % at 25 µM | hit rate 2.5% among 340,000;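 active = melting temperature shift of at least 10% of the positive control shift, at one fixed dose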
ZTA counter: ZTA (EBV) inhibition in EBNA-1 counter-screen | P03206 | ZTA-DNA binding, fluorescence polarization | inhibition, % at 11 µM | hit rate 0.15% among 320,000 | AID 2234; in the data active = inhibition above about 33%
Target sequence (P03206 whole entry, looked up): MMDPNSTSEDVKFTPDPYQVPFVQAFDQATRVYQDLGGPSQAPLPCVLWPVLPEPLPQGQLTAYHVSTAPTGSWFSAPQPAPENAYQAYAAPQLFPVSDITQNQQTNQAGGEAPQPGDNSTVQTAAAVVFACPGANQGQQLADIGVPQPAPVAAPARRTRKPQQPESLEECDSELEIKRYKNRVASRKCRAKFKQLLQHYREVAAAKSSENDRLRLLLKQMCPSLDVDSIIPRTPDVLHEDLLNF
EBNA-1 inh: blocks EBNA-1 binding to DNA | EBNA-1 DNA binding, fluorescence polarization | inhibition, % at 14.8 µM | hit rate 0.34% among 300,000; in the data active = inhibition above about 28%
TPT1 inh: inhibitors of Candida albicans tRNA 2'-phosphotransferase TPT1; inhibition, % at 5 µM; recombinant caTPT1, FP RNA substrate dephosphorylation; AID 1962; hit rate 0.81% among 300,000;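 active = inhibition above the mean of all tested compounds plus 3 SD, set per screening campaign, cut at about 24% in these data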
dFosB act: activators of mouse delta FosB homodimer. P13346. purified delta FosB, TAMRA-CDK5 oligo fluorescence polarization; percent of positive-control signal above neutral wells. activation, % at 25 µM. hit rate 0.99% among 340,000. AID 493131;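 active = mean activation above about 17%, with every replicate also reaching it, limit read from the data, passing the limit was not always enough; inconclusive = only one of the two conditions met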
Target sequence (P13346 whole entry, looked up): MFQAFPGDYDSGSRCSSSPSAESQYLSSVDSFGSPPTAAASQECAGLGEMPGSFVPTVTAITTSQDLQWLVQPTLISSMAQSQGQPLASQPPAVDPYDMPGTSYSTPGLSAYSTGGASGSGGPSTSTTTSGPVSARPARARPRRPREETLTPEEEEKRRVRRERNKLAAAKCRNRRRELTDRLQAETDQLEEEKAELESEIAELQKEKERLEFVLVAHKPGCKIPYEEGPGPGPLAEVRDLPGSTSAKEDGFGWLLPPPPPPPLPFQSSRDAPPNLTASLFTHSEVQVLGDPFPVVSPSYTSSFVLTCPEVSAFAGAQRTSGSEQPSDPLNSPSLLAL
Numbers stand for hits; – = inactive; ? = inconclusive; · = no result given; + = active, no number. Only some compounds are listed: those with a hit (about 4.5% of all), similar ones and a draw of the others.

SMILES | Rpn11 inh | GRIN3A LBD mod | ZTA counter | EBNA-1 inh | TPT1 inh | dFosB act
CCOC(=O)c1c(NC(=O)CC)sc2c1CCN(Cc1ccccc1)C2 | – | – | – | – | – | –
O=C(C(=O)c1cc(Br)ccc1O)c1cc(Br)ccc1O | – | 19.8 | · | · | · | –
Cc1nn(C)cc1C(=O)Nc1cc(Oc2ccc(Cl)cc2)cc([N+](=O)[O-])c1 | – | 17.3 | – | – | – | –
O=C(CN1C(=O)c2ccccc2S1(=O)=O)NCc1cccs1 | – | – | – | – | – | –
COC(=O)c1ccc(CN2CCN(CC=C(C)C)C(CCO)C2)cc1 (stereo unspecified) | – | – | – | – | – | –
CC(C)c1ccc(NC(=O)COC(=O)CSc2nnc(N)s2)cc1 | – | 13.0 | – | – | – | –
O=C(Oc1ccc(/C=N/NC(=O)c2ccccn2)cc1)c1ccc(Br)cc1 | – | – | – | – | – | –
CCCC(C(=O)NCc1ccc(OC)cc1)N(Cc1ccco1)C(=O)c1snc(C(N)=O)c1N (stereo unspecified) | – | 14 | – | – | – | –
O=C(Nc1ccc2c(c1)CCCN2C(=O)c1cccs1)c1c(F)cccc1F | – | – | – | – | – | –
O=C(CCN1CCCC1)c1cccs1 | – | – | – | – | – | –
Fc1cccc2sc(Nc3nc4cc5c(cc4s3)OCO5)nc12 | – | – | – | – | – | –
O=C(COc1ccccc1Br)NCCC1=CCCCC1 | – | – | – | · | · | –
O=C(Nc1ccc2c(c1)OCCO2)c1oc2ccccc2c1NC(=O)C1CC1 | – | – | – | – | – | –
CS(=O)(=O)c1ccc(CNC(=O)C2(C(F)(F)F)C/C(=C\Cc3ccccc3)CCCO2)cc1 (stereo unspecified) | – | 16 | – | – | – | –
Nc1nc(-c2ccc(Cl)cc2)c(N=Nc2ccc(S(=O)(=O)N3CCOCC3)cc2)s1 | – | 17.2 | – | – | – | –
O=C(Nc1ccc(N2C(=O)C3CCCCC3C2=O)cc1Cl)c1cccs1 (stereo unspecified) | – | 18 | – | – | – | –
CCN(CCCNC(=O)CNC(=O)c1nn(-c2ccc(OC)cc2OC)c(=O)c2ccccc12)c1cccc(C)c1 | – | – | – | – | – | –
O=C(NCc1ccncc1)Nc1cc(Cl)ccc1Cl | – | – | – | – | – | –
COc1ccc(C(=O)N/N=C/c2cc(Br)ccc2O)cc1OC | – | – | – | – | – | ?
CN(C)CCNC(=O)c1sc2nc(-c3ccccc3)cc(C(F)(F)F)c2c1N | – | – | – | – | – | 19
CCOc1cc(C2C(C#N)=C(N)SC(N)=C2C#N)ccc1OCCN1CCOCC1 | – | · | – | – | 46 | –
O=C(Nc1ccc(C2SCCS2)cc1)c1ccccc1 | – | 14.8 | – | – | – | ·
O=c1cc(-c2ccc(O)c(O)c2)oc2cc(O)c([C@@H]3O[C@H](CO)[C@@H](O)[C@H](O)[C@H]3O)c(O)c12 | – | 19 | · | · | · | –
Cc1c(N=Nc2c(-c3ccc([N+](=O)[O-])cc3)[nH]n(C(N)=S)c2=O)cccc1[N+](=O)[O-] | – | 25 | · | · | · | –
COc1cc(/C=C(\C#N)C(=O)NCC2CCCO2)ccc1O (stereo unspecified) | – | – | – | – | – | –
SMILES | Rpn11 inh | GRIN3A LBD mod | ZTA counter | EBNA-1 inh | TPT1 inh | dFosB act
COc1ccccc1C(=O)NNC(=O)CCC(=O)NCc1ccccc1 | – | 11.7 | – | – | – | –
CN(C)c1cc(N/N=C/c2ccc(Cl)cc2)nc(N(C)C)n1 | – | – | · | · | · | –
CC/C(C)=C1/NC(=O)NC1=O | – | – | · | · | · | –
Cc1ccc(-c2cc(C(=O)N/N=C/c3ccc(F)cc3)n[nH]2)o1 | – | 31 | – | – | – | –
O=C1CC(c2ccccc2)CN1C(=O)c1ccccc1 (stereo unspecified) | – | 13 | – | – | – | –
Cn1c2ccccc2c(=O)c2ccc(C#Cc3ccc(N)cc3)cc21 | · | 12 | – | – | – | –
Cc1ccc(NS(=O)(=O)c2ccc(Cl)s2)nc1 | – | – | – | – | – | –
O=C(c1cccc(S(=O)(=O)N2CCN(c3ccccc3)CC2)c1)N1CCN(c2ccccc2O)CC1 | – | 10.1 | – | – | – | –
CCOC(=O)C1CCCN(C(=O)CN2C(=O)NC(C)(c3ccc4ccccc4c3)C2=O)C1 (stereo unspecified) | – | – | – | – | – | –
COc1ccc(NC(=O)c2ccc(NS(=O)(=O)c3c(C)noc3C)cc2)cc1OC | – | – | – | – | – | –
O=C(COC(=O)c1cccs1)Nc1cccc(Cl)c1 | – | – | – | · | · | –
Cc1ccc(NC(=O)c2ccc(NC(=O)c3ccccc3)cc2)cc1C | – | 17.0 | – | – | – | –
CN(C)c1ccc(N2CN=C3SCC(=O)N3C2)cc1 | – | – | + | + | – | –
O=c1[nH]c(SCc2ccccc2F)nc2ccccc12 | – | – | – | – | – | –
CC(C)CC(=O)Nc1nc(-c2ccc(S(=O)(=O)N3CCOCC3)cc2)cs1 | – | – | · | · | · | –
O=C(NC(NC(=S)Nc1cccc(C(=O)O)c1)C(Cl)(Cl)Cl)OCc1ccccc1 (stereo unspecified) | – | – | – | – | – | –
Oc1ccccc1/C=N/n1c2ccccc2c2ccccc21 | – | 19 | – | – | – | –
COc1ccc(NC(=O)COc2ccccc2)cc1Cl | – | – | – | – | – | –
C=C(C)CNC(=S)NNC(=O)CCn1c2ccccc2c2ccccc21 | – | – | – | – | – | –
COc1ccc(/C=C/C(=O)NC(=S)NNC(=O)c2cnccn2)cc1 | – | – | – | – | – | 17
Cc1c(/C=N/NC(=O)c2ccccc2O)c2ccccn2c1C(=O)c1ccc(F)cc1 | – | 14 | – | – | – | –
CCOc1ccc(-c2nnn(CC(=O)NCc3ccc(OC)cc3)n2)cc1OCC | – | – | – | – | – | 29
Cc1ccc(NC(=O)N2N=C(c3ccc(F)cc3)CC2c2ccc(F)cc2)cc1 (stereo unspecified) | – | 18.8 | – | – | – | –
CCOc1ccc(C2c3[nH]c4ccccc4c3C[C@H]3C(=O)N(C4CCN(Cc5ccccc5)CC4)CC(=O)N23)cc1OC (stereo partly specified) | – | – | · | · | · | 35
C=C(C)CNC(=S)NNC(=O)CCn1c2ccc(Cl)cc2c2cc(Cl)ccc21 | – | 26.8 | – | – | – | –
O=C(Nc1cc(-c2ccccc2)[nH]n1)c1ccc(Cl)cc1 | – | 18.5 | – | – | – | –
CCCN(CC(=O)Nc1cc(Cl)ccc1Cl)C(=O)/C=C/c1ccco1 | – | – | – | – | – | –
CCSc1nc2c(c(=O)[nH]c(=O)n2C)n1C/C=C(/C)Cl | – | – | – | – | – | –
COc1cc(/C=C2\SC(=N)N(c3ccc4c(c3)OCO4)C2=O)cc(OC)c1O | – | 11 | – | – | – | –
NC(=O)c1sc2cc(C(F)(F)F)cnc2c1-c1cccs1 | – | 21 | – | – | – | –
